# Results taken from the supplement of paper PMC11732987, “Enantioselective OTUD7B fragment discovery through chemoproteomics screening and high-throughput optimisation” (Communications Chemistry, 2025).
# Unmarked numbers belong to inactive results.
# Columns and labels:
# Assay in all cases: log2 ratio of Biotin-Ahx-Ub-VS probe labelling (fragment/DMSO); higher = less target engagement (more negative = stronger competition), active = hit call of the paper (q ≤ 0.05, log2 ratio ≤ -1)
# Settings in all cases: compound concentration: 200 uM; treatment time: 3 h
# USP19 = target: T1, USP19 (UniProt O94966)
# T1 sequence (whole entry): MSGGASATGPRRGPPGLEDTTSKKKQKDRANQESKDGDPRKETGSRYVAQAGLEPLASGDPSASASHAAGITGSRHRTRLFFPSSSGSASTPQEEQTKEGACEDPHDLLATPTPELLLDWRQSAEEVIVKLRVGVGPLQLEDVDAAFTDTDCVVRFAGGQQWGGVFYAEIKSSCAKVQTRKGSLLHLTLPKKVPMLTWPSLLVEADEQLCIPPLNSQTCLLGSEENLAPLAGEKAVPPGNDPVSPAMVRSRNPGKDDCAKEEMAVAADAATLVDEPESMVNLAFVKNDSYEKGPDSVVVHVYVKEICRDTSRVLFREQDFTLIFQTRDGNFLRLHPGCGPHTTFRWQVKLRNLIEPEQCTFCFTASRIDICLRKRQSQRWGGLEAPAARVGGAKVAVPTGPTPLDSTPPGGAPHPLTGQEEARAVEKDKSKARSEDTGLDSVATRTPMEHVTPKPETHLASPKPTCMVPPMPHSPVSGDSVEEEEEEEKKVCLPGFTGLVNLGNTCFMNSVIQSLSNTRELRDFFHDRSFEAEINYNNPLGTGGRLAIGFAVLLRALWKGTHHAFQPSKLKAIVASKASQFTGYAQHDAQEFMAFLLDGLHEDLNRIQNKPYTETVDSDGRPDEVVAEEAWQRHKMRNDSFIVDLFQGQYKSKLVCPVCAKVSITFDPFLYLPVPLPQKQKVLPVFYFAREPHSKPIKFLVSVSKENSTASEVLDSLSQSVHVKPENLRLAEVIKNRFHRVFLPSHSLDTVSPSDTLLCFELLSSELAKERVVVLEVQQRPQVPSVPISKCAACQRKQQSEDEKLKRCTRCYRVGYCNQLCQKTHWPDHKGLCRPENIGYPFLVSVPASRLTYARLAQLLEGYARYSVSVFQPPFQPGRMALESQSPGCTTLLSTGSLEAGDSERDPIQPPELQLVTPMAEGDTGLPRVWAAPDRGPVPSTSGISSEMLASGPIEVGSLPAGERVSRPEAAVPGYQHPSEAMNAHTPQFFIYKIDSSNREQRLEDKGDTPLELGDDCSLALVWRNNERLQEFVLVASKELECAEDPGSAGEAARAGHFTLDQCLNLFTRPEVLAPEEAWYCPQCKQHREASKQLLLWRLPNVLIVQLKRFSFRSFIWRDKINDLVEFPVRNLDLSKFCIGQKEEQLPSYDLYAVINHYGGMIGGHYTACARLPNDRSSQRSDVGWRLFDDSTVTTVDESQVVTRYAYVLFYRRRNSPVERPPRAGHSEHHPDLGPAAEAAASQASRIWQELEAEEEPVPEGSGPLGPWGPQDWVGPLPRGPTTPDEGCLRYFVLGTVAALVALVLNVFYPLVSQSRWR
# Method in brief: (§1)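 Labelling with Biotin-Ahx-Ub-VS (0.5 µM final, 1 h) followed a 3 h triplicate treatment of HEK293T lysate (495 µg per sample, Tris/CHAPS/IGEPAL buffer with protease inhibitors) with fragment at 200 µM or vehicle. Labelled DUBs were NeutrAvidin-enriched, digested with LysC and trypsin, and run by diaPASEF LC-MS/MS. The values, average log2 fragment/vehicle ratios by unpaired t-test, come from global-median-normalised Spectronaut label-free quantities. Proteins with ≥2 unique peptides were used.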
# USP24 = USP24 (UniProt Q9UPU5)
# Method in brief: as §1
# USP25 = target: T2, USP25 (UniProt Q9UHP3)
# T2 sequence (whole entry): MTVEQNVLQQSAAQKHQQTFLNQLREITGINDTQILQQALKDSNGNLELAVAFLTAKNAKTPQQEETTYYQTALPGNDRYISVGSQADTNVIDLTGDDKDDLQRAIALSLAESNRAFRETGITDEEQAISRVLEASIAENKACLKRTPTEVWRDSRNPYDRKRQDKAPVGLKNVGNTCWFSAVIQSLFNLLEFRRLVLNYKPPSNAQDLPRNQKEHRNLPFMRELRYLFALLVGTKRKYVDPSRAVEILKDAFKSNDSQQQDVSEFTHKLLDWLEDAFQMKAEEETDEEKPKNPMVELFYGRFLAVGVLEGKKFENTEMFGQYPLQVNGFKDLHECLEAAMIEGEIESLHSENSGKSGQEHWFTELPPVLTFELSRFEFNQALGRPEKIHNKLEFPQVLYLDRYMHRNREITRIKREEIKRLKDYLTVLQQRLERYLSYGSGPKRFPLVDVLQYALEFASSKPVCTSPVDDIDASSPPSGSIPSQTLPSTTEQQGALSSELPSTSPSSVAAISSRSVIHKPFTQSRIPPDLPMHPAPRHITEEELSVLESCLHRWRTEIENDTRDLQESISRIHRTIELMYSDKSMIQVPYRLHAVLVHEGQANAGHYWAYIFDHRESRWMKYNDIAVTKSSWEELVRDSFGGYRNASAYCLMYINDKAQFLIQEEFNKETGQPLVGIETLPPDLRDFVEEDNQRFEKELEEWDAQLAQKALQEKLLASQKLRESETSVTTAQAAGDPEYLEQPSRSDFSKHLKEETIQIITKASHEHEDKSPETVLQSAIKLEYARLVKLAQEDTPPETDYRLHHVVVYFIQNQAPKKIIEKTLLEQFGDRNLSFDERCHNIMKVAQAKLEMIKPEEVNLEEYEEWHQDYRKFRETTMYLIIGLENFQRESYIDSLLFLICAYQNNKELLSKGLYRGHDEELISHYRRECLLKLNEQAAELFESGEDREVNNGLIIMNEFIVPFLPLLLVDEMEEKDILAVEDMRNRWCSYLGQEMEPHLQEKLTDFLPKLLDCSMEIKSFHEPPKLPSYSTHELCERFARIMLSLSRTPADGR
# Method in brief: as §1
# USP28 = target: T3, USP28 (UniProt Q96RU2)
# T3 sequence (whole entry): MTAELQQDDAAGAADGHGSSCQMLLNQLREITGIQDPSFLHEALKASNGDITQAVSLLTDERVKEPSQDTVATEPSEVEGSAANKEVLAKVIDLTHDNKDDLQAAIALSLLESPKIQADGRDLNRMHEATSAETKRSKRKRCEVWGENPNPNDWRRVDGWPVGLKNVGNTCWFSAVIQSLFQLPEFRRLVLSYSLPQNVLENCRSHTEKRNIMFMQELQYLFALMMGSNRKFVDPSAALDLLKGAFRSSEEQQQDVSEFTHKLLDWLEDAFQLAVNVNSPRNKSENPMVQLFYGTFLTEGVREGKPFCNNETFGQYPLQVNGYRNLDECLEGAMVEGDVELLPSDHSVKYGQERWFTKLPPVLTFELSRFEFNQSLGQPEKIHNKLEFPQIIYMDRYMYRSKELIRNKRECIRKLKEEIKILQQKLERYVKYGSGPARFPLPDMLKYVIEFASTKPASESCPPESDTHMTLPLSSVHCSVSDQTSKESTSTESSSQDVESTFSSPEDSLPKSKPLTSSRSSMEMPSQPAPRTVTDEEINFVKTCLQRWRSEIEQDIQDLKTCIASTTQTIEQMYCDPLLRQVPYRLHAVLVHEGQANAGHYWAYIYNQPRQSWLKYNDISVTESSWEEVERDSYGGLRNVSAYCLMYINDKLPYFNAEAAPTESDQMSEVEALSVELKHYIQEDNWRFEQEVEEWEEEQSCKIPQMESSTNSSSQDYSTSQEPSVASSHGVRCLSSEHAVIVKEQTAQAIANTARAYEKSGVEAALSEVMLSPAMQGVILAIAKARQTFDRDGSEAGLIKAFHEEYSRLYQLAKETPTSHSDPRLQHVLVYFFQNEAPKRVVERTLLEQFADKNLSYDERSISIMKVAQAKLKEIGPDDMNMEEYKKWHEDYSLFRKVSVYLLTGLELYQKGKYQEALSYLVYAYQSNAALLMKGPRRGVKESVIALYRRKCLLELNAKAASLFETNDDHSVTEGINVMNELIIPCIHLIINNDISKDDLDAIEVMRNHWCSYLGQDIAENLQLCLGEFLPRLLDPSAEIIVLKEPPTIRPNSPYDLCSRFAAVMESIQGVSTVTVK
# Method in brief: as §1
# USP24, sequence (Q9UPU5 whole entry): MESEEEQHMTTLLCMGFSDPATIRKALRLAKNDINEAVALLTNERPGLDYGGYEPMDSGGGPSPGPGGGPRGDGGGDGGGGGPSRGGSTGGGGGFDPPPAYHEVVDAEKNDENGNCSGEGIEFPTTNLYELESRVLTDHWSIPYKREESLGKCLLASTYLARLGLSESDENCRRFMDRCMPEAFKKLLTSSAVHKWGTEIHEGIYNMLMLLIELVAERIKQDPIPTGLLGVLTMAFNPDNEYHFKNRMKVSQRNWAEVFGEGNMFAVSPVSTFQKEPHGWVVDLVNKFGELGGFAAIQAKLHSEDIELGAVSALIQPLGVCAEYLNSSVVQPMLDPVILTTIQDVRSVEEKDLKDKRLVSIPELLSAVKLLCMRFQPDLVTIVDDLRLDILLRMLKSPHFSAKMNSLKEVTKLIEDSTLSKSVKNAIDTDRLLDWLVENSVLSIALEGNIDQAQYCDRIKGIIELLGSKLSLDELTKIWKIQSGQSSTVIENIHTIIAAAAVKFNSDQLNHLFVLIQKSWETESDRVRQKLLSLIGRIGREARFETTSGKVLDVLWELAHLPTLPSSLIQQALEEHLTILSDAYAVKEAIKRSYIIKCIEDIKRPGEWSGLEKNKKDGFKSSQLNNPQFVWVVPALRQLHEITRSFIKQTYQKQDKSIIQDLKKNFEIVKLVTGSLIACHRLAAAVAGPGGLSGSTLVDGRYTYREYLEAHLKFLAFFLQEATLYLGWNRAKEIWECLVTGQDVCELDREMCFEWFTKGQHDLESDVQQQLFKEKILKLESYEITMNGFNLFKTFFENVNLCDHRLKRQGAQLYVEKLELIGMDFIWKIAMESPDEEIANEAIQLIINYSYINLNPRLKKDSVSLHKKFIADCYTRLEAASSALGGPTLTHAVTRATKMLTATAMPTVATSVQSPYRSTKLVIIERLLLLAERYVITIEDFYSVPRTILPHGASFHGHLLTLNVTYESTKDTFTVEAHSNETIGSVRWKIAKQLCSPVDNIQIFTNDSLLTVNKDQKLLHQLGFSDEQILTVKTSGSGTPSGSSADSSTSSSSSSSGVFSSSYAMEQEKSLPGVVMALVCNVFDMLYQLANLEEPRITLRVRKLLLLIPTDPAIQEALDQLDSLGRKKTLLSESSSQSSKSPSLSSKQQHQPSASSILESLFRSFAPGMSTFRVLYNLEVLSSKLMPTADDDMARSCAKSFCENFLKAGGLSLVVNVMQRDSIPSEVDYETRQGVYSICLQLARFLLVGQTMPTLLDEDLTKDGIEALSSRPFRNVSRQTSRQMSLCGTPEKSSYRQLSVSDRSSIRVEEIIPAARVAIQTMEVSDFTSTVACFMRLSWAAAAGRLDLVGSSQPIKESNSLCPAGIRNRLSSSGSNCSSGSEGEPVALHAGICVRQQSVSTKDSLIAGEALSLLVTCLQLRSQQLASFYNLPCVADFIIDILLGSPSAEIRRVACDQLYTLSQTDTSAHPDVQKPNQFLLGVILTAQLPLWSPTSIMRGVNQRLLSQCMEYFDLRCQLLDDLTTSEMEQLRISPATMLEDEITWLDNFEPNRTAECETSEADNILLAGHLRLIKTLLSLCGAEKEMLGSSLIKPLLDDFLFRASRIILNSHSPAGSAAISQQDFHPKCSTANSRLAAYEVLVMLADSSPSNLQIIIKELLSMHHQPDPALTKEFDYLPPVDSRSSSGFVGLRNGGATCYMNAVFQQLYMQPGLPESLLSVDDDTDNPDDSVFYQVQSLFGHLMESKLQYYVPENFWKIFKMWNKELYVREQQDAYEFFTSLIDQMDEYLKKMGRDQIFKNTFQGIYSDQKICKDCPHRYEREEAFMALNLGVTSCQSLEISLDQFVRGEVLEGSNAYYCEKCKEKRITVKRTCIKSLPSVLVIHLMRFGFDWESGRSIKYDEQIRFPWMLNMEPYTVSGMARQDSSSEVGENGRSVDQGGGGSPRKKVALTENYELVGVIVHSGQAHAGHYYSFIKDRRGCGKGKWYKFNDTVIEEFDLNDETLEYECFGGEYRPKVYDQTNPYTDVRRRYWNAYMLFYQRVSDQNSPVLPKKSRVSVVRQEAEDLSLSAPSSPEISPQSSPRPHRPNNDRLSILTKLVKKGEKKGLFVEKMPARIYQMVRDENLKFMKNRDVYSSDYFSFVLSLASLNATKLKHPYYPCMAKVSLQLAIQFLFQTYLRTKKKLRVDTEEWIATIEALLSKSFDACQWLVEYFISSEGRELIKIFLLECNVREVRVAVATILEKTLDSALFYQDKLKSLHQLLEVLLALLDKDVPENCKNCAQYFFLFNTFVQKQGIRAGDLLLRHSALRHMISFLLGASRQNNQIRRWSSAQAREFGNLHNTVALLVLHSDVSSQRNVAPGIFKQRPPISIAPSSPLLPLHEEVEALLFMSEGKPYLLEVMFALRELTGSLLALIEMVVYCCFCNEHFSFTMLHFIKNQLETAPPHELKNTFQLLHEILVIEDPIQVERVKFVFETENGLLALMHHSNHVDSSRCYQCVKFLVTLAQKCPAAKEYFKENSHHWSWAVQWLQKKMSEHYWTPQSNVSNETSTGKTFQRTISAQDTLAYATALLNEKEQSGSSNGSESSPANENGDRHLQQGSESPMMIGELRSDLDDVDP
smiles,measurement,setting,value
CN(C)C(=O)c1ccc(NC(=O)CCl)cc1,log2 ratio of Biotin-Ahx-Ub-VS probe labelling,USP19,-0.166
same,log2 ratio of Biotin-Ahx-Ub-VS probe labelling,USP24,-0.00912
same,log2 ratio of Biotin-Ahx-Ub-VS probe labelling,USP25,-1.1 (active)
same,log2 ratio of Biotin-Ahx-Ub-VS probe labelling,USP28,-1.47 (active)
